Test [1] can be described thus: qHTS assay for small molecule antagonists of retinoid X receptor alpha signaling (AID 588546).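 Also: cells stimulated with 9-cis-retinoic acid as agonist; % is scaled to controls: 0 for no effect and ±100 for the full control effect.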 The note with it: HEK293T RXRa-UAS-bla, beta-lactamase ratio, antagonist mode; measured here: W530 green channel, cytotoxicity proxy. Summed up: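 Beta-lactamase reporter inhibition, read as CCF4 fluorescence ratio (ex 405, em 460/530 nm) after 2 h at RT. HEK293T UAS-bla cells, 2500/well, were stimulated with 9-cis-RA at 500 or 100 nM final alongside test compound for 18 h at 37 C.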
(Quantitative high-throughput screening tests each substance at several concentrations.)

For test [2], the target named is Luciferin 4-monooxygenase (Photinus pyralis) (UniProt P08659). Nature of the test: Biochemical firefly luciferase enzyme assay for NPC (AID 624030).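 Also: purified P. pyralis luciferase at 10 nM with luciferin and ATP substrate; 0% = DMSO and -100% = full luciferase inhibition by PTC124 control; nearly all actives have a fitted effect of over 70% in size.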 The gist of the method:
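Counter-screen for direct inhibition of the luciferase enzyme by approved-drug library compounds, run at 10 nM enzyme in 50 mM Tris acetate (final). Luminescence was read within 5 min of enzyme-buffer addition and normalized to PTC124 versus DMSO (0%).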

A short description of test [3]: qHTS assay for environmental chemicals that activate the Aryl hydrocarbon Receptor (AhR) signaling pathway (AID 651777). Also: nearly all actives have a fitted effect of over 15% in size. Also: potency is read from the fitted curve at half-maximal effect. As to activation: % of control where 0% means no effect. The note with it: 1A2-DRE human hepatoma cells, luciferase, 24 h; activation: stronger effect = higher value. Summed up:
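Concentration–response screening used 1,200 1A2-DRE cells per well, 24 hr compound exposure (37 C, 5% CO2), and One-Glo luminescence as the AhR-driven CYP1A2 reporter signal.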

Test [4] has as its target Peroxisome proliferator-activated receptor alpha (Homo sapiens) (UniProt Q07869). Briefly: qHTS assay for small molecule agonists of the peroxisome proliferator-activated receptor alpha (PPARalpha) signaling pathway (AID 651778). Also: % of control where 0% means no effect. The note with it: PathHunter PPARalpha complementation, chemiluminescence, 6 h; max response: stronger effect = higher value. The gist of the method: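 Cells plated at 2,000/well and held overnight at 37 C, 5% CO2, then compound added by pin tool for 6 hr; after PathHunter detection reagent and 60 min at room temperature, chemiluminescence from enzyme complementation was read.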

Test [5] can be described thus: qHTS assay for small molecule agonists of the antioxidant response element (ARE) signaling pathway measured by Nrf2-dependant transcriptional activity (AID 720636; active = well fitted curve in the direction sought with a large enough effect in the repeat runs; an effect the other way counts as inactive or inconclusive; also: potency is read from the fitted curve at half-maximal effect;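 as to activation: HepG2 cells with an ARE-driven luciferase reporter; % of control where 0% means no effect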). The gist of the method:
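Attachment 6 hr at 37 C, then compound versus DMSO vehicle for 16 hr in ARE-luc HepG2 cells (1% dialyzed FBS); luminescence recorded 30 min after ONE-Glo addition at room temperature.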

A short description of test [6]: qHTS assay for cell viability of HEK293 cells (AID 743288). Also: nearly all actives have a fitted effect of over 50% in size. Also: potency is read from the fitted curve at half-maximal effect. As to max response: % is scaled to controls: 0 for no effect and ±100 for the full control effect. The settings on record: ATP luminescence (CellTiter-Glo), 18 h; max response: stronger effect = lower value. Summed up: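 Steps: plate 2,000 parental HEK293 cells per well; incubate ≥5 h, 37 C; add compounds in DMSO; incubate 18 h, 37 C; add CellTiter-Glo; wait 30 min at room temperature; read luminescence.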
Test [7] can be described thus: qHTS profiling for inhibitors of Plasmodium falciparum proliferation (AID 504749). Also: nearly all actives have a fitted effect of over 60% in size. Also: potency is read from the fitted curve at half-maximal effect.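 As to activity, negative = inhibition: 0% = DMSO vehicle and full inhibition = artemisinin control.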 The settings on record: P. falciparum in erythrocytes, SYBR Green DNA, 72 h, at 28.7 µM (top of the series). Summed up:
(§1)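 Fluorescence of SYBR Green-bound parasite DNA, read at 485/535 nm, served as the growth measure. Infected erythrocytes were cultured with compound 72 h; artemisinin (0.29 uM) and DMSO wells defined the normalization range.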

In a further test the test system is AA1029. The description is as above. The note with it: P. falciparum in erythrocytes, SYBR Green DNA, 72 h; series mostly up to 28.7 µM. Summed up: as §1
In a further test the test system is ATS189. The test is described as above. The settings on record: P. falciparum in erythrocytes, SYBR Green DNA, 72 h; series mostly up to 28.7 µM. The gist of the method:
as §1

Another test relates to ATS95. The test is described as above. The note with it: P. falciparum in erythrocytes, SYBR Green DNA, 72 h; series mostly up to 28.7 µM. The gist of the method: as §1
Another test deals with CP192. The test is described as above. The settings on record: P. falciparum in erythrocytes, SYBR Green DNA, 72 h; series mostly up to 28.7 µM. The gist of the method: as §1
The test system of another test is CP238. Described as above. The settings on record: P. falciparum in erythrocytes, SYBR Green DNA, 72 h; series mostly up to 28.7 µM. Summed up: as §1
For the next test, the system named is CP286. Described as above. The note with it: P. falciparum in erythrocytes, SYBR Green DNA, 72 h; series mostly up to 28.7 µM. The gist of the method: as §1
A further test relates to CP291. Described as above. The settings on record: P. falciparum in erythrocytes, SYBR Green DNA, 72 h; series mostly up to 28.7 µM. The gist of the method:
as §1

In the next test the test system is DFO2036. The test is described as above. The note with it: P. falciparum in erythrocytes, SYBR Green DNA, 72 h; series mostly up to 28.7 µM. The gist of the method:
as §1

The subject of the next test is GB4. The description is as above. The settings on record: P. falciparum in erythrocytes, SYBR Green DNA, 72 h; series mostly up to 28.7 µM. Summed up:
as §1

Test [8] addresses Phospholipid hydroperoxide glutathione peroxidase GPX4 (Homo sapiens) (UniProt P36969). Nature of the test: Primary qHTS Assay for Inhibitors of Recombinant Selenoprotein Glutathione Peroxidase 4 (GPX4) (AID 1845192). Also: nearly all actives have a fitted effect of over 65% in size. Summed up:
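qHTS, GR-coupled: GPX4 200 nM + cpd 30 min RT → GSH 1 mM, NADPH 0.5 mM, GR 100 nM → CHP 0.5 mM start; fluor 340/450 at t0 and t15 min; no-enzyme wells as control.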

Test [9] deals with Cytochrome P450 3A4 (Homo sapiens) (UniProt P08684). Briefly: qHTS Assay for Inhibitors and Substrates of Cytochrome P450 3A4 (AID 884). Also: nearly all actives have a fitted effect of over 50% in size. Also: potency is read from the fitted curve at half-maximal effect. The gist of the method: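 Luminescent readout of luciferin produced by CYP3A4 (20 nM) dealkylation of Luciferin-PPXE, 25 uM (its KM). NADPH-driven reaction ran 60 min at RT after 10 min compound preincubation; data scaled to 57 uM ketoconazole as 100% inhibition.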

Where “and” joins values, the source holds several entries; their conditions need not be identical. Equal values may be shown once. Results filed as inconclusive are left out. Calls of active or inactive are those of the source. Unless noted, calls follow the shape of the dose curve; as a rule, active = well fitted curve in the direction sought with a large enough effect; inconclusive = small, poorly fitted or top-dose-only effect, or another doubt; inactive = no such curve, though single readings can be large; an effect the other way counts as inactive or inconclusive.

Sequence of Luciferin 4-monooxygenase (Photinus pyralis) (P08659 whole entry, looked up): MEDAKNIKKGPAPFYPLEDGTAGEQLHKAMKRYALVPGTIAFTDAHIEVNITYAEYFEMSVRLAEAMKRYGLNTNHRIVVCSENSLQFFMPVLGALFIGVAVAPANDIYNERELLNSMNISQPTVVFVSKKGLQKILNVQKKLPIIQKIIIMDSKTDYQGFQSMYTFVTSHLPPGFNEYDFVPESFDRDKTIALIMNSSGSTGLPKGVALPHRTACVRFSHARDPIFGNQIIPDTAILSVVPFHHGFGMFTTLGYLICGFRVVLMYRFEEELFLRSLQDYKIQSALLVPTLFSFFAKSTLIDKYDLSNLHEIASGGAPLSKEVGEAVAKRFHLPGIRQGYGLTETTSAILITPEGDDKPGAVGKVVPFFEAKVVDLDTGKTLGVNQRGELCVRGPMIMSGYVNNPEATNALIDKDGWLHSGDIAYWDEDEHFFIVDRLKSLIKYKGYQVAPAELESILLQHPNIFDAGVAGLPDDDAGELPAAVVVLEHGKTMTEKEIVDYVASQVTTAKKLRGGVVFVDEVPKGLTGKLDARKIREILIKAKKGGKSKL
Sequence of Cytochrome P450 3A4 (Homo sapiens) (P08684 whole entry, looked up): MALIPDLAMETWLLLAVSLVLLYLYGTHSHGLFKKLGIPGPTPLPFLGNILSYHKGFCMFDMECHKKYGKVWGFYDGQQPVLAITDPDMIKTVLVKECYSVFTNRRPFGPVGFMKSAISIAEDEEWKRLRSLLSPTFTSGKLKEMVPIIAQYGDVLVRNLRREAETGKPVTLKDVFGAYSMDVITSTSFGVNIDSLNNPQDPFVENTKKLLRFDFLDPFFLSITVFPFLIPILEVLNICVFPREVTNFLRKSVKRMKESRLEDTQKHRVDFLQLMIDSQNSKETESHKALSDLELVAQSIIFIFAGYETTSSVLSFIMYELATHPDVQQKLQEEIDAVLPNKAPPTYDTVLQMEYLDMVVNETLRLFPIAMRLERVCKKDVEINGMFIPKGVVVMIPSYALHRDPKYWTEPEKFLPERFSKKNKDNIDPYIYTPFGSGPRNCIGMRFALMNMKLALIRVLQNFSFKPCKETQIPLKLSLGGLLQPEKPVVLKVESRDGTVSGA
Sequence of Phospholipid hydroperoxide glutathione peroxidase GPX4 (Homo sapiens) (P36969 whole entry, looked up): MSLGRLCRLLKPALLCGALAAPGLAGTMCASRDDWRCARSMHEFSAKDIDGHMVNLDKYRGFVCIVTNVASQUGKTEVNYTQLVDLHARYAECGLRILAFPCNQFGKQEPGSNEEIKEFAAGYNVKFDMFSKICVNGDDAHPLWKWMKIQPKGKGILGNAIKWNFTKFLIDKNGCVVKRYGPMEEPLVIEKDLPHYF
Sequence of Peroxisome proliferator-activated receptor alpha (Homo sapiens) (Q07869 whole entry, looked up): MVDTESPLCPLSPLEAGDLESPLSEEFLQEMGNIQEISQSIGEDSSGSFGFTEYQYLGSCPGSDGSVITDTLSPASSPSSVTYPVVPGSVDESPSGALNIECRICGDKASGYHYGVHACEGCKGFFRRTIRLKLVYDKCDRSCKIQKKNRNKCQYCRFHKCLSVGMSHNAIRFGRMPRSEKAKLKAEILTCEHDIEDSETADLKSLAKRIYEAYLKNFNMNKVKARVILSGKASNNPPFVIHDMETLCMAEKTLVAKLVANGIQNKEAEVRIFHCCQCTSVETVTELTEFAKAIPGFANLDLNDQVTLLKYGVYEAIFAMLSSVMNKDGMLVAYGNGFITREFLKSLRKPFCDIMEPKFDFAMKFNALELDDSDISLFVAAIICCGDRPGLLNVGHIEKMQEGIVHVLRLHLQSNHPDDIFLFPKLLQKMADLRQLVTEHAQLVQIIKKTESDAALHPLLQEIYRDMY

For `C/C=C\c1ccc(OC)cc1`, the max response is 1.79% in [1], -5.71% (inactive) in test [4] and 8.66% (inactive) in test [6]. Also, the Potency entry (in [2]; in [5]; in the test on AA1029; with ATS189; with ATS95; with CP192) was “inactive” each time. Also, the Potency entry in the test on CP238, in the test with CP286, in the test with CP291, in the test with DFO2036 and in the test on GB4 was “inactive” throughout. In test [3], the activation was -0.657% (inactive). The activity, negative = inhibition in test [7] (parasite line A) is -0.333% (inactive); in test [7] (parasite line B), -2.16% (inactive).
Consider `O=C1CCC(C(=O)O)N1` (stereo unspecified), for which the Potency entry in [8] is “inactive”.
Take `Cc1cccc([N+](=O)[O-])c1C`: the Potency entry in test [9] and in [5] was “inactive” each time. In addition, the max response was -3.46% and -5.25% in [1]; 2.79% (inactive) and -1.9% (inactive) in test [4]; -3.29% (inactive) and 4.27% (inactive) in test [6]. Further, the activation in test [3] was 0.368% (inactive) and -0.256% (inactive).
Turning to `CC(=O)OCC1=C(C(=O)O)N2C(=O)[C@@H](NC(=O)CC#N)[C@H]2SC1`, the Potency result in test [8] is “inactive”.
Consider `OC[C@H]1OC(O)C[C@@H](O)[C@@H]1O` (stereo partly specified), for which the Potency entry in test [8] was “inactive”.
With `CN1CC[C@H](CN2c3ccccc3Sc3ccccc32)C1`, the Potency result (in [2]; in [8]; with CP192) was “inactive” in each case. Further, the Potency with AA1029 was 5.01 µM (active); in the test on ATS189, 11.2 µM (active); in the test with ATS95, 12.6 µM (active); in the test on CP238, 8.91 µM (active); with CP286, 12.6 µM (active); in the test with CP291, 15.1 µM (active). The Potency with DFO2036 was 12.6 µM (active); in the test with GB4, 13.5 µM (active).
As for `O[C@@H]([C@H](O)[C@@H](O)CBr)[C@@H](O)CBr`, the Potency result in test [9], in test [5] and in test [8] was “inactive” in each case. Moreover, the values for the max response in test [1], in test [4] and in test [6] were -10.6%, -0.722% (inactive) and -10.9% (inactive), respectively. Also, the activation in test [3] is 0.0467% (inactive).
Take `CC1(C)CC(N=C=O)CC(C)(CN=C=O)C1` (stereo unspecified): the max response in test [1] is -0.108% and -15.8%; in [4] it was -1.83% (inactive) and -0.793% (inactive); in test [6] it was -4.37% (inactive) and 1.94% (inactive). Moreover, the activation in test [3] is 2.53% (inactive) and -0.0427% (inactive). In test [5], the Potency entry was “inactive”.
Consider `N=C(N)c1ccc(OCCCOc2ccc(C(=N)N)cc2Br)c(Br)c1`, for which the Potency result in test [2] and in [8] was “inactive” each time.
`CCC(O)OC(O)CC` (stereo unspecified): the Potency entry in test [9] and in test [5] was “inactive” throughout. The max response in test [1] was -6.87% and -7.76%; in test [4], -0.587% (inactive) [middle of 4 runs]; in [6], -2.73% (inactive) [middle of 4 runs]. Further, the activation in test [3] is 0.464% (inactive) [middle of 4 runs].
As to `CC(C)C[C@H](NC(=O)[C@@H](Cc1c[nH]c2ccccc12)NC(=O)[C@H](Cc1ccc(O)cc1)NC(=O)[C@H](CO)NC(=O)[C@H](Cc1c[nH]c2ccccc12)NC(=O)[C@H](Cc1cnc[nH]1)NC(=O)[C@@H]1CCC(=O)N1)C(=O)N[C@@H](CCCN=C(N)N)C(=O)N1CCC[C@H]1C(=O)NCC(N)=O`, the Potency entry in test [8] was “inactive”.
With `O=C1c2ccccc2C(=O)C1c1ccc2ccccc2n1`, the Potency is 2.51 µM (active) in test [9]; 39.8 µM (active) and 7.08 µM (active) in test [3]; 1.54 µM (active) and 1.33 µM (active) in test [5]; 39.8 µM (active) in test [6]. The max response in [1] is -3.83%; in [4] it was 1.24% (inactive) and 1.1% (inactive).
For the compound `NC1=NC(S)C2N=CN=C2N1` (stereo unspecified), the Potency entry (in [9]; in [5]; with AA1029; with ATS189; in the test with ATS95; with CP192) was “inactive” throughout. In addition, the Potency entry in the test with CP238, with CP286, in the test with CP291, in the test with DFO2036 and in the test with GB4 was “inactive” each time. The max response in [1] is 4.34%; in test [4], -3.14% (inactive). In addition, in test [3], the activation was -2.51% (inactive). For the same compound, the Potency in [6] is 2.82 µM (active). The activity, negative = inhibition in [7] (parasite line A) was 3.76% (inactive); in test [7] (parasite line B), -5.29% (inactive).

(Values after PubChem BioAssay (NCATS).)
